Where “and” joins values, the source holds several entries; their conditions need not be identical. Identical values can stand only once. Results filed as inconclusive are left out. Calls of active or inactive are those of the source. Calls come from the whole dose curve; as a rule, active = well fitted curve in the direction sought with a large enough effect in the repeat runs; inconclusive = weak or mixed curves; inactive = no such curve, though single readings can be large; an effect the other way counts as inactive or inconclusive.
Key:
[1] = A CellTox Green Cytotoxicity Assay to monitor cytotoxicity in HEK293 cells - 24 hour (AID 1224875); note: series mostly up to about 77 µM; nearly all actives have a fitted effect of over 45% in size
In short: (§1)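 Seeding of HEK293 cells together with cytotoxicity dye preceded a 5 h incubation at 37 C/5% CO2. Test compounds in DMSO were then added and fluorescence monitored across 40 h.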

[2] = A CellTox Green Cytotoxicity Assay to monitor cytotoxicity in HepG2 cells - 16 hour (AID 1224876); note: nearly all actives have a fitted effect of over 45% in size
In short: (§2)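 Nonlytic assay: viable cells exclude the dye, so fluorescence scales with cell death. HepG2 at 600 cells/well, compounds added after 5 h, signal read across 40 h.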

[3] = qHTS RealTime-Glo MT Cell Viability Assay in HepG2 cells - 32 hour (AID 1224877); note: nearly all actives have a fitted effect of over 55% in size
In short: (§3)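 Compound treatment began 5 h after plating HepG2 cells (600/well) with NanoLuc luciferase and prosubstrate. Plates stayed at 37 C for 40 h; luminescence was captured at six time points, 0 h through 40 h.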

[4] = A CellTox Green Cytotoxicity Assay to monitor cytotoxicity in HepG2 cells - 24 hour (AID 1224878); note: nearly all actives have a fitted effect of over 45% in size
In short: as §2

[5] = A CellTox Green Cytotoxicity Assay to monitor cytotoxicity in HepG2 cells - 40 hour (AID 1224879); note: nearly all actives have a fitted effect of over 40% in size
In short: as §2

[6] = A CellTox Green Cytotoxicity Assay to monitor cytotoxicity in HEK293 cells - 32 hour (AID 1224881); note: nearly all actives have a fitted effect of over 40% in size
In short: as §1

[7] = A CellTox Green Cytotoxicity Assay to monitor cytotoxicity in HepG2 cells - 0 hour (AID 1224882); note: nearly all actives have a fitted effect of over 35% in size
In short: as §2

[8] = A CellTox Green Cytotoxicity Assay to monitor cytotoxicity in HEK293 cells - 8 hour (AID 1224884); note: nearly all actives have a fitted effect of over 35% in size
In short: as §1

[9] = qHTS RealTime-Glo MT Cell Viability Assay in HepG2 cells - 16 hour (AID 1224885); note: nearly all actives have a fitted effect of over 50% in size
In short: as §3

[10] = qHTS RealTime-Glo MT Cell Viability Assay in HEK293 cells - 24 hour (AID 1224886); note: top concentration of the series differs between compounds; nearly all actives have a fitted effect of over 50% in size
In short: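 Quantitative high-throughput screen of the Tox21 10K library in HEK293: cells and RealTime-Glo reagents plated together, compound added at 5 h, luminescence monitored through 40 h at 37 C.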

[11] = qHTS RealTime-Glo MT Cell Viability Assay in HEK293 cells - 8 hour (AID 1224887); note: top concentration of the series differs between compounds; nearly all actives have a fitted effect of over 50% in size
In short: (§4)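 Tox21 screen in HEK293 using RealTime-Glo MT chemistry, with cells and reagent co-dispensed. Luminescence proportional to viable cell number was captured at intervals during 40 h compound exposure at 37 C.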

[12] = A CellTox Green Cytotoxicity Assay to monitor cytotoxicity in HEK293 cells - 16 hour (AID 1224888); note: nearly all actives have a fitted effect of over 35% in size
In short: as §1

[13] = qHTS RealTime-Glo MT Cell Viability Assay in HepG2 cells - 0 hour (AID 1224889); note: nearly all actives have a fitted effect of over 50% in size
In short: as §3

[14] = A CellTox Green Cytotoxicity Assay to monitor cytotoxicity in HepG2 cells - 8 hour (AID 1224890); note: nearly all actives have a fitted effect of over 45% in size
In short: as §2

[15] = qHTS assay to identify small molecule antagonists of the estrogen receptor alpha (ER-alpha) signaling pathway using the BG1 cell line in the presence of 0.1 nM 17-beta-estradiol - cell viability counter screen (AID 1259241); note: nearly all actives have a fitted effect of over 40% in size
In short: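 VM7Luc4E2 cells (endogenous full-length ER-alpha, 4xERE-luciferase), cultured 5 days in charcoal-stripped serum, exposed to compounds with 0.1 nM 17beta-estradiol (final) for 22 hr at 37C. Viability read in same wells as live-cell protease fluorescence after 30 min.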

[16] = qHTS assay to identify small molecule antagonists of the androgen receptor (AR) signaling pathway using the MDA cell line in the presence of 0.5 nM R1881 - cell viability counter screen (AID 1259242); note: nearly all actives have a fitted effect of over 45% in size
In short: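 R1881 at 0.5 nM final stimulated MDA-kb2 cells during 16 hr compound treatment at 37C. Cytotoxicity read: CellTiter-Fluor fluorescence after 30 min.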

[17] = qHTS RealTime-Glo MT Cell Viability Assay in HEK293 cells - 40 hour (AID 1224874); conditions: RealTime-Glo luminescence; max response: stronger effect = lower value; note: nearly all actives have a fitted effect of over 50% in size
In short: as §4

[18] = A CellTox Green Cytotoxicity Assay to monitor cytotoxicity in HepG2 cells - 32 hour (AID 1224883); note: nearly all actives have a fitted effect of over 50% in size
In short: as §2

[19] = qHTS RealTime-Glo MT Cell Viability Assay in HEK293 cells - 0 hour (AID 1224880)
In short: as §4
% is set by controls: 0 for no effect and ±100 for the full control effect.

O=S(=O)(c1ccc(Cl)cc1)c1cc(Cl)c(Cl)cc1Cl
inactive: Potency [1] | Potency [2] | outcome [3] | Potency [4] | Potency [5] | Potency [6] | Potency [7] | Potency [8] | outcome [9] | Potency [10] | outcome [11] | Potency [12] | outcome [13] | Potency [14] | Potency [15] | outcome [16]

CC(C)OC(=O)Nc1cccc(Cl)c1
inactive: max response [17] -5.94% and -18% | Potency [1] | Potency [2] | Potency [4] | Potency [5] | Potency [6] | Potency [7] | Potency [18] | Potency [8] | outcome [9] | Potency [10] | outcome [13] | Potency [15] | outcome [16]

CCc1cccc(C)c1N(C(=O)CCl)C(C)COC (stereo not given)
inactive: max response [17] -0.256% and -7.36% | Potency [1] | Potency [2] | Potency [4] | Potency [5] | Potency [6] | Potency [7] | Potency [8] | outcome [9] | Potency [10] | outcome [11] | Potency [12] | outcome [13] | Potency [15] | outcome [16]

ClCCBr
inactive: max response [17] -0.15% and 0.955% | Potency [1] | Potency [2] | Potency [4] | Potency [5] | Potency [6] | Potency [7] | Potency [18] | Potency [8] | Potency [10] | outcome [11] | outcome [13] | Potency [14] | Potency [15] | outcome [16]

OCCN(CCO)CCO
inactive: max response [17] -6.59% and 8.79% | Potency [1] | Potency [2] | Potency [4] | Potency [5] | Potency [6] | Potency [7] | Potency [8] | outcome [9] | Potency [10] | outcome [11] | Potency [12] | outcome [13] | Potency [15] | outcome [16]

O=S(=O)(c1ccc(O)cc1)c1ccc(O)cc1
inactive: max response [17] -19.2% | Potency [1] | Potency [2] | Potency [4] | Potency [5] | outcome [19] | Potency [6] | Potency [7] | Potency [8] | outcome [9] | Potency [10] | outcome [11] | outcome [13] | Potency [15] | outcome [16]

Oc1ccccc1Cl
inactive: max response [17] 9.22% and 18.7% | Potency [1] | Potency [2] | Potency [4] | Potency [5] | Potency [6] | Potency [7] | Potency [18] | Potency [8] | Potency [10] | outcome [11] | outcome [13] | Potency [14] | Potency [15] | outcome [16]

Source: PubChem BioAssay (Tox21)
